The source of these data is PubChem BioAssay AID598 (SRMLSC, 2007).

The whole screen tested about 85,000 compounds, of which about 5,100 (6%) were called active. This excerpt belongs to a sample that is enriched for actives. Values without a mark were called inactive.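 Rule for the calls: active = viability at or below 40%; inactive = viability above 40%.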

The experiment in a line: proliferation blockers of H69AR lung cancer cells, primary screen, cell-based, human, 86K library (AID 598).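 Note: multidrug resistant small cell line overexpressing MRP-1 efflux transporter; 100% = mean luminescence of untreated control wells.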 The settings on record: H69AR lung tumor viability, ATP luminescence, 72 h; at 10 µM; hits give low values.
By viability is commonly meant a read-out of living cells in per cent, often relative to untreated cells. Consider `CCN(CC)C(=O)CSc1nnc(-c2cccc(OC)c2)o1`, for which the viability was 76.1%.
Consider `COC(=O)c1nc2ccccc2s1`, for which the viability was 86.8%.
Take `Cc1ccc(NC(=O)CCN2CCc3ccccc3C2)cc1`: the viability is 79.4%.
The figure for `COc1ccc(N2CCN(C(=O)CSc3ncnc4c3cnn4-c3ccc(OC)cc3)CC2)cc1` is 89.9%; for `Oc1c(CN2CCN(c3ccc(F)cc3)CC2)cc(Cl)c2cccnc12` it is 5.07% (active); for `O=C(Cn1c(-c2cscn2)nc2ccccc21)Nc1ccc(Cl)cc1` it is 72.9%.
On to `COC(=O)NC1(C(F)(F)F)NC(=O)N(C2CCCCC2)C1=O` (stereo not drawn), for which the viability is 103%.
With `CCOC(=O)c1cccc(NC(=O)CN(c2ccc(C)cc2)S(=O)(=O)c2c(C)noc2C)c1`, the viability was 24% (active).
As to `Cn1ccs/c1=N\S(=O)(=O)c1ccc(C(C)(C)C)cc1`, the viability was 89.4%.
Take `Cc1ccc(Nc2cc(=O)n(C3CCCCC3)c(=O)[nH]2)cc1C`: the viability is 9.54% (active).
Turning to `CCOc1ccc(C(O)Cn2c(=N)n(CCN3CCCCC3)c3ccccc32)cc1` (stereo not drawn), the viability was 44.7%.
As for `C=C(C)Cn1c(SCC(=O)NCc2ccco2)nc2sc3c(c2c1=O)CCC3`, the viability was 49.4%.
Turning to `CC1Cc2ccccc2N1C(=O)c1cc2sccc2n1Cc1ccccc1` (stereo not drawn), the viability was 90.3%.
As for `COC(=O)c1cn(-c2ccccc2)nc1-c1cccnc1`, the viability is 108%.
Consider `CCOC(=O)N1CCC(Nc2c(NCCCN3CCN(CC)CC3)c(=O)c2=O)CC1`, for which the viability was 112%.
The figure for `Cc1ccc(C(=O)Nc2ccccc2C(=O)NC2CCCCC2)cc1S(=O)(=O)N1CCOCC1` is 73%; for `CS(=O)(=O)N(CC(=O)Nc1ccc(Cl)c(Cl)c1)C1CCCCC1` it is 16.6% (active); for `COc1ccc(-c2cc(C(=O)NCc3ccco3)no2)cc1OC` it is 100%.
On to `CCCCCCc1cc2cc(-c3nnc(-c4ccccc4)o3)c(=O)oc2cc1O`, for which the viability was 9.42% (active).
As for `C=CCn1c(SCc2c(C)noc2C)nc2sc3c(c2c1=O)CCC(C)C3` (stereo not drawn), the viability was 29.4% (active).
With `Cc1cc(-n2nc(C)cc2C)n2nc(C)c(-c3ccccc3)c2n1`, the viability is 68.4%.
With `CCOC(=O)N1CCN(C(=O)COc2ccc(Br)cc2)CC1`, the viability is 104%.
For the compound `Cc1ccc(/C=N/NC(=O)Cn2nc(C)c(Br)c2C)o1`, the viability is 102%.
`CC(c1ccco1)N(C(=O)Nc1ccccc1)C1CCCCC1` (stereo not drawn): the viability was 77.7%.
As to `Cc1nnc(OCC(=O)NCCC2=CCCCC2)c2ccccc12`, the viability is 101%.
`CC1CCCC(C)N1CCCNC(=O)c1cc2c(=O)n(C)c3ccccc3c2n1C` (stereo not drawn): the viability is 69.1%.
For `COc1ccccc1C(c1nnnn1C(C)(C)C)N1CCN(Cc2ccccc2)CC1` (stereo not drawn) the value was 85.2%.
Turning to `COc1ccc(-c2cc(C(F)(F)F)nc(S(C)(=O)=O)n2)cc1OC`, the viability was 1.78% (active).
The figure for `CC1(C)CCCC2=C1CC1C(=O)N(c3ccccc3)C(=O)C1C2` (stereo not drawn) is 84%; for `CCOC(=O)C1=C(CN2CCc3ccccc32)NC(=O)NC1c1ccc(Cl)cc1` (stereo not drawn) it is 48.1%.
As for `CCOC(=O)c1c(N=CN(C)C)c(C#N)c2n1CCCC2`, the viability was 90.8%.
Regarding `O=c1c2ccccc2nnn1CSc1nnnn1-c1ccccc1`, the viability was 83.4%.
Consider `CCCCn1c(SCc2ncc(-c3ccccc3)o2)nc2cc(S(N)(=O)=O)ccc21`, for which the viability was 14% (active).
For `Cn1c(SCC(=O)NC2CCCCC2)nnc1-c1cc2ccccc2o1` the value was 91%.
Turning to `Cc1cccc(N(C(=O)c2ccc(CN3CCOCC3)o2)C(C(=O)NC2CCCCC2)c2ccc(F)cc2)c1` (stereo not drawn), the viability was 103%.
In the case of `CCN(CC)CCn1c2ccc(Cl)cc2c2nc(C)sc21`, the viability is 20.6% (active).
The figure for `CSc1nc2ccc(S(=O)(=O)N3CCc4ccccc43)cc2s1` is 64.1%.
Take `O=C(CCN1CCc2ccccc2C(O)(c2ccccc2)C1)c1ccc2c(c1)OCCO2` (stereo not drawn): the viability is -0.08% (active).
Regarding `O=C(Nc1ccccc1)c1ccc2c(c1)OCO2`, the viability is 82.3%.
Consider `NNC(=O)C1CCCn2c1nc1sc3c(c1c2=O)CCCC3` (stereo not drawn), for which the viability is 91.5%.
Take `CNC(=O)c1nnc(Cc2ccc(Cl)cc2)o1`: the viability is 97.8%.
For the compound `Cc1ccc(OCC(=O)N/N=C\c2ccco2)c(C)c1`, the viability was 93.4%.
Turning to `CCCCOC(=O)Cn1c(=O)n(CC(=O)OCCCC)c2cc(C)ccc21`, the viability is 99.5%.
`COc1ccc(NC(=O)/C(Cl)=C(/Cl)S(=O)Cc2ccc(C)cc2)cn1` (stereo not drawn): the viability is 0.7% (active).
On to `COc1ccc(C(=O)Nc2nc(-c3ccc(S(=O)(=O)N4CCOCC4)cc3)cs2)cc1`, for which the viability was 58%.
For `COc1ccc(S(=O)(=O)N2CCC(C(=O)N3CCc4ccccc4C3)CC2)cc1OC`, the viability is 88.7%.
Regarding `CC(=O)N1CCN(c2cccc(C)c2C)CC1`, the viability was 107%.
With `COC(=O)C1=C(C(=O)c2ccc(C)cc2)C(c2ccccc2)n2nnnc2N1` (stereo not drawn), the viability is 93.9%.
For the compound `CC1=CC(=O)C=CC1(C)C(Cl)(Cl)Cl` (stereo not drawn), the viability was 105%.
Regarding `Cc1nnc(SCC(=O)NC(=O)NC2CCCC2)n1N`, the viability was 109%.
In the case of `NC(=O)c1ncc(C(F)(F)F)cc1Oc1ccc(F)cc1`, the viability was 102%.
For `COc1ccc(-c2cc(C(F)(F)F)nc(NCc3cccnc3)n2)cc1` the value was 92.9%; for `Cc1ccc(CN(C(=O)c2sc3ccccc3c2Cl)C2CCS(=O)(=O)C2)cc1` (stereo not drawn), 18.5% (active).
For the compound `COc1ccccc1NC(=O)C1CCCN(c2cc(C)nc3ncnn23)C1` (stereo not drawn), the viability was 85.4%.
For `Cn1c(=N)n(CC(O)c2ccccc2)c2ccccc21` (stereo not drawn), the viability is 80.7%.
For `CCOc1ccccc1Nc1nnc(SCC(=O)Nc2cc(C)on2)s1` the value was 71.1%.
With `Cc1ccc(S(=O)(=O)NC(=O)COc2ccccc2C)cc1`, the viability is 97.9%.
As to `CCCCNS(=O)(=O)c1ccc(S(=O)(=O)n2cnc3ccccc32)cc1`, the viability is 88.8%.
Regarding `Cc1nn(C)cc1CNC(=O)Nc1ccc(Cl)cc1`, the viability was 90.8%.
`Nc1nonc1-c1nc2ccccc2n1CCC(=O)O`: the viability is 109%.
The figure for `COc1cccc(C(=O)c2cc3ccc(O)cc3oc2=O)c1` is 68.4%; for `Cc1ccc(-c2cc(C(=O)NCC3CCCO3)c3ccccc3n2)o1` (stereo not drawn) it is 87.9%.
As to `CC1CCc2c(nc3ncnn3c2Nc2ccc(OC(F)(F)F)cc2)C1` (stereo not drawn), the viability is 69.4%.
